# HT1080 IDH1KD tx = kills HT-1080 cells with IDH1 knockdown | hit rate 2% among 360,000 | Potency, µM (titrated, usually from 46.1 µM), usual class: cytotoxic | HT-1080 IDH1 knockdown viability, ATP luminescence, 48 h | AID 686971
#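 In this qHTS, HT-1080 cells depleted of IDH1 are exposed for 48 h at 37 °C to compound titrations. Toxicity is scored from CellTiter-Glo luminescence, with DMSO as full viability and medium alone as none.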
# DT40 TDP1 CPT = growth inhibition of DT40 Tdp1-/-;hTDP1 cells with camptothecin (screen for TDP1 inhibitors); chicken DT40 Tdp1-/-;hTDP1 cells + 20 nM CPT, ATP luminescence, 48 h; hit rate 12% among 420,000; Potency, µM (titrated, usually from 46.2 µM), hits mostly inhibitors; also: nearly all actives have a fitted effect of over 55% in size
#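 Cell growth measured by CellTiter-Glo luminescence after a minimum 48 h, 37 C compound exposure with 20 nM CPT in Tdp1-knockout DT40 cells stably expressing hTDP1, seeded 400/well; qHTS titration format.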
# TDP1 cell noCPT = qHTS for Inhibitors of human tyrosyl-DNA phosphodiesterase 1 (TDP1): qHTS in cells in absence of CPT; DT40 Tdp1-/- hTDP1 cells, no CPT, ATP luminescence, 48 h; Potency, µM (doses to about 46.2 µM), usual class: inhibitors; hit rate 15% among 420,000; AID 686978, 2013; also: nearly all actives have a fitted effect of over 55% in size
#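 A cellular qHTS used chicken DT40 cells lacking endogenous Tdp1 but carrying stably transfected human TDP1. Compounds were applied without camptothecin, and cell growth kinetics were judged by ATP-dependent luminescence after ≥48 hr.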
# ALOX12 inh = inhibitors of human 12S-lipoxygenase ALOX12; Potency, µM (titrated, usually from 108 µM), usual class: inhibitors; hit rate 1.1% among 580,000; purified 12hLO, xylenol orange hydroperoxide absorbance; P18054
# Target sequence (P18054 whole entry, looked up): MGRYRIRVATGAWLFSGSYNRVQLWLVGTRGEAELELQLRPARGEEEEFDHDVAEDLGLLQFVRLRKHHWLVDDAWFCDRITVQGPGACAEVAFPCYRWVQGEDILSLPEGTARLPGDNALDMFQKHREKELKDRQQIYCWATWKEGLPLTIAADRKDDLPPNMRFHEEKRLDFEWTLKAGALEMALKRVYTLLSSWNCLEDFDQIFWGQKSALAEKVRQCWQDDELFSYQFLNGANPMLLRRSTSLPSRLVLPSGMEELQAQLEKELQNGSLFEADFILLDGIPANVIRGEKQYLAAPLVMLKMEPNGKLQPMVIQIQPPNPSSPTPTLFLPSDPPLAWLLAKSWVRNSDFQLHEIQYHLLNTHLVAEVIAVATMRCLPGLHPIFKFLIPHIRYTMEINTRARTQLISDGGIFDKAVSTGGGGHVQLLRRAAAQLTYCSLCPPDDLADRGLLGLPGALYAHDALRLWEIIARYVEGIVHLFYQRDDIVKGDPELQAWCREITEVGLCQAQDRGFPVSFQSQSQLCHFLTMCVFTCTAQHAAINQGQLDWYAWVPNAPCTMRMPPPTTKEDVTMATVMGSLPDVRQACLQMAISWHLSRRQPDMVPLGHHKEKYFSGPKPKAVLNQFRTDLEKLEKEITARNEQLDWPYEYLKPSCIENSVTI
#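 Purified human 12hLO (150 nM final) in 25 mM Hepes, 0.01% Triton X-100, pH 7.0 was preincubated 15 min at room temperature with compound. Then 40 uM arachidonic acid was added, 30 min. Hydroperoxide was read by Fe-XO absorbance ratio 573/405 nm.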
# IL-1B inflam inh = inhibitors of inflammasome signaling (IL-1 beta secretion); hit rate 4.7% among 360,000; THP-1 LPS/ATP IL-1B secretion, AlphaLISA, 16 h; stronger effect = lower value; activity change, % at 57.5 µM; AID 743279; in the data active = activity change below about -50%; inconclusive = mostly about -30% to -49%
#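 THP-1 cells pretreated 1 hr with compounds (up to 57.5 uM final), then stimulated with LPS (250 ng/mL final) plus ATP (1.25 mM final); secreted IL-1B measured by AlphaLISA after 16 hr, decreased signal indicating inhibition.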
# HT1080-NT tox = kills 2HG-producing HT-1080-NT fibrosarcoma cells; HT-1080-NT fibrosarcoma viability, CellTiter-Glo ATP luminescence, 48 h; Potency, µM (highest dose often 46.1 µM), hits mostly cytotoxic; hit rate 1.6% among 360,000;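 also: NT is the 2HG producing partner of a matched IDH1 knockdown line; nearly all actives have a fitted effect of over 55% in size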
#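 Compounds were tested in concentration-response format on HT-1080-NT cells for 48 hours at 37 degrees C. Cell viability came from CellTiter-Glo luminescence; curves were classified by r2, response magnitude and activity.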
# A number is an active result; n = inactive; u = inconclusive; x = no result given; [ ] = remark or other dose. The sample as a whole holds a higher share of hits than the screen did. Unless noted, calls follow the shape of the dose curve; as a rule, active = well fitted curve in the direction sought with a large enough effect; inconclusive = small, poorly fitted or top-dose-only effect, or another doubt; inactive = no such curve, though single readings can be large; an effect the other way counts as inactive or inconclusive.
SMILES,HT1080 IDH1KD tx,DT40 TDP1 CPT,TDP1 cell noCPT,ALOX12 inh,IL-1B inflam inh,HT1080-NT tox
NC(=O)c1ccc(N2CCN(S(=O)(=O)c3ccccc3)CC2)c([N+](=O)[O-])c1,n,u,7.3µM,n,n,n
COc1ccccc1CCCNC(=O)C1CCC(=O)N(CCc2cccc(F)c2)C1 (stereo not drawn),n,u,18µM,n,n,n
O=C(N/N=C\c1c(O)ccc2ccccc12)c1ccc(Cn2cccn2)o1,u,5.8µM,5.8µM,n,n,u
CNC(=O)c1cc(=O)n(CC(=O)Nc2ccccc2)c2ccccc12,x,x,x,n,x,x
CC1=C(C)/C(=N/OC(=O)c2cccc([N+](=O)[O-])c2)C=CC1=O,18µM,21µM,21µM,x,n,u
CCCCn1nc(C(=O)Nc2ccc(Cl)cc2C)c2ccccc2c1=O,x,x,x,n,x,x
CC(C)(C)N1C(=O)[C@H]2[C@@H](c3ccc(Br)cc3)N3C(=O)N(c4ccccc4)C(=O)[C@@]3(Cc3ccccc3)[C@H]2C1=O,n,u,u,n,n,n
Cc1ccc(Cc2c(C3CCCCC3)nc3c4ccccc4ccn23)cc1,n,u,23µM,u,n,n
CCc1cccc(OCCCCN(CC)CC)c1,n,n,n,1.12µM,n,n
O=C1OCCC1Nc1ccccc1Oc1ccccc1 (stereo not drawn),x,x,x,n,x,x
COCCCn1c(=O)c2ccccc2n(Cc2ccccc2C)c1=O,n,u,u,n,n,n
COCCNc1nc(NCc2ccccc2)c2cnn(C)c2n1,n,n,u,n,n,n
COc1cccc([S+](=O)([O-])N2CCNc3cnc(Nc4cccnc4)nc3C2)c1,x,x,x,n,x,x
CCOc1ccc(N(C)S(=O)(=O)c2ccc3[nH]cc(C(=O)NCCOC)c(=O)c3c2)cc1,n,13µM,u,n,n,n
O=C(CC1C(=O)OCCN1Cc1ccccc1)Nc1cc(Cl)cc(Cl)c1 (stereo not drawn),x,x,x,n,x,x
COc1cc2c(cc1CNCC1(O)CNCCOC1)OCCO2 (stereo not drawn),x,x,x,n,x,x
Cc1c(CC(=O)NCCc2ccc(Cl)cc2)c(=O)oc2c(C)c3occ(C(C)(C)C)c3cc12,x,u,21µM,u,x,x
CCn1c(SCC(=O)N=Nc2c(O)[nH]c3ccccc23)nc2ccccc21,n,16µM,16µM,n,n,n
Cc1ccc(C)c(SCC(=O)Nc2cccc(S(=O)(=O)NC3=NCCCCC3)c2)c1,n,n,u,n,n,n
Cc1cc(C)n(-c2cc(N3CCN(S(=O)(=O)c4ccc(C)c(C)c4)CC3)ccc2[N+](=O)[O-])n1,n,21µM,u,n,n,n
Cc1ccc(NC(=O)CN(C)C(=O)c2cc3ccccc3o2)cc1,n,n,u,n,n,n
N#CC1CCN(Cc2ccccc2OCC(O)CN2CCCCC2)CC1 (stereo not drawn),x,x,x,n,x,x
NC(=S)NNc1cccc(Cl)c1,n,16µM,15µM,u,n,n
Cc1cccc(NC2=C(NC(=O)c3ccccc3)C(=O)c3ccccc3C2=O)c1,u,10µM,12µM,14µM,-74,u
COC(CNc1ncnc2sc(-c3ccccc3)cc12)OC,n,u,u,n,u,n
SMILES,HT1080 IDH1KD tx,DT40 TDP1 CPT,TDP1 cell noCPT,ALOX12 inh,IL-1B inflam inh,HT1080-NT tox
NCC(c1cccs1)c1c[nH]c2ccccc12 (stereo not drawn),x,x,x,n,x,x
COc1ccccc1OCC(=O)Nc1cccc(-c2nnc(-c3ccco3)o2)c1,u,u,20.6µM,n,n,n
Cn1c(C(=O)N2CCN(c3cccc(C(F)(F)F)c3)CC2)cc2sccc21,u,n,u,n,n,n
COc1ccccc1NC(=O)C1CCN(S(=O)(=O)c2ccc3c(c2)CC(C)N3C(C)=O)CC1 (stereo not drawn),n,u,u,n,n,n
O=c1oc2cccnc2n1CCS(=O)(=O)c1ccc(F)cc1,n,n,n,n,-66,n
COc1ccc(CN2CCc3nc(C(C)C)nc(-c4ccc(O)cc4)c3CC2)cc1,x,x,x,n,x,x
CCN1CCN(C(=O)c2cc(COc3ccc4ncccc4c3)on2)CC1,n,16µM,10µM,n,n,n
COCC1CCN(C(=O)c2cc(COc3cccc4cnccc34)on2)CC1,n,9.2µM,4.1µM,n,-53,n
O=[N+]([O-])c1ccc(Cl)c(CN2CCN(c3ncc(Cc4ccccc4)cn3)CC2)c1,n,23µM,16µM,n,n,n
COC(=O)c1cccc2c1NC(=O)C2=O,n,n,21µM,n,n,n
c1ccc2c(c1)OCC(CNc1ncnc3sccc13)O2 (stereo not drawn),1.16µM,1.16µM,0.651µM,n,n,0.731µM
O=C(Cn1cc[n+](Cc2ccccc2)c1)c1ccc([N+](=O)[O-])cc1,n,3.7µM,2.6µM,n,-72,u
N#CC1=C2SCN(c3ccc(F)cc3)CN2C(=O)CC1c1cccc(F)c1 (stereo not drawn),n,u,n,6.3µM,n,n
COc1cc(C#N)ccc1OCC(=O)c1ccc2c(c1)CCC2,x,x,x,n,x,x
O=C(CNCc1ccc(Cl)cc1)Nc1ccc(C(=O)N2CCCCC2)cc1,n,n,n,u,n,n
CCC(=O)N1c2ccc(S(=O)(=O)CCC(=O)N3CCN(c4ccc(F)cc4)CC3)cc2CC1C (stereo not drawn),x,15µM,13µM,n,x,x
CCN(CC)c1ccc(NS(=O)(=O)c2ccc(-c3cnc(C4CC4)o3)cc2)c(C)c1,x,12µM,16µM,n,x,x
O=C(Cc1ccc(F)cc1)OCc1cc(-c2ccccc2)no1,x,x,x,n,x,x
COc1ccccc1N1CCN(C(=O)c2ccc3c(Cl)c4c(nc3c2)CCCC4)CC1,u,u,u,x,-87.1,u
Cc1ccccc1CN1C[C@@H]2C[C@H]1C(=O)N(C)c1ccccc1O2,x,x,x,n,x,x
CC[C@H](C(=O)N1CCC2(CC1)Nc1ccccc1NC2=O)c1ccccc1,x,x,x,n,x,x
CCCn1nc(C(=O)N(CC)CC(=O)NC2CCS(=O)(=O)C2)c2ccccc2c1=O (stereo not drawn),x,x,x,n,x,x
CCOC(=O)[C@]12CCC=C1N(Cc1ccc(Cl)cc1Cl)C(=O)[C@H](CC(=O)NCc1ccccc1)C2,u,u,23.1µM,n,-63.5,u
COc1ccc(-n2nnnc2C(c2ccccc2OC(F)(F)F)N2CCN(C/C=C/c3ccccc3)CC2)cc1 (stereo not drawn),n,23µM,16µM,n,n,n
Clc1ccc(-c2nnc(COc3ncnc4sccc34)o2)cc1,n,n,n,u,n,n
O=C(CCn1c(=O)c2sccc2n(CC(=O)N2CCCC2)c1=O)Nc1ccc(F)cc1,x,x,x,n,x,x
COc1cc(/C=N/NC(=O)c2cc(-c3cccc(OC(C)C)c3)nc3ccccc23)ccc1O,u,u,2.1µM,n,n,u
Brc1ccccc1OCCCOc1cccc2cccnc12,u,u,u,n,n,n
